# Source: PubChem BioAssay (National Center for Advancing Translational Sciences (NCATS))
# A selection: hits, their analogues and other compounds. The true share with any hit is near 6.1%.
# HepG2 viability – HepG2 cytotoxicity, counter-screen for TGF-b inhibitors; HepG2 CAGA-GFP viability, ATP luminescence, 18 h; Potency, µM (titrated, usually from 46.1 µM), for the others: top-dose activity change, negative = cytotoxicity, most hits filed as cytotoxic; 410,000 compounds, 0.76% hits
#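 HepG2 CAGA-GFP cells (1000/well, DMEM with 1% FBS) received compound, then TGF-beta at 500 pg/mL final, and were incubated 18 hours at 37 degrees C. Viability was read by CellTiter-Glo luminescence. Media-only wells were set as complete cell-killing and DMSO as no toxicity.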
# RORgamma inh – inhibitors of mouse ROR gamma transcriptional activity | P51450 | Drosophila S2 Gal4-RORgamma UAS-luciferase reporter, 20 h | Potency, µM (titrated, usually from 53.6 µM), for the others: at the highest dose activity change, negative = inhibition, hits mostly inhibitors | 310,000 compounds, 5.4% hits | AID 2551; also: % is scaled to controls: 0 for no effect and ±100 for the full control effect; nearly all actives have a fitted effect of over 60% in size
# Target sequence (P51450 whole entry, looked up, the tested form may be a part): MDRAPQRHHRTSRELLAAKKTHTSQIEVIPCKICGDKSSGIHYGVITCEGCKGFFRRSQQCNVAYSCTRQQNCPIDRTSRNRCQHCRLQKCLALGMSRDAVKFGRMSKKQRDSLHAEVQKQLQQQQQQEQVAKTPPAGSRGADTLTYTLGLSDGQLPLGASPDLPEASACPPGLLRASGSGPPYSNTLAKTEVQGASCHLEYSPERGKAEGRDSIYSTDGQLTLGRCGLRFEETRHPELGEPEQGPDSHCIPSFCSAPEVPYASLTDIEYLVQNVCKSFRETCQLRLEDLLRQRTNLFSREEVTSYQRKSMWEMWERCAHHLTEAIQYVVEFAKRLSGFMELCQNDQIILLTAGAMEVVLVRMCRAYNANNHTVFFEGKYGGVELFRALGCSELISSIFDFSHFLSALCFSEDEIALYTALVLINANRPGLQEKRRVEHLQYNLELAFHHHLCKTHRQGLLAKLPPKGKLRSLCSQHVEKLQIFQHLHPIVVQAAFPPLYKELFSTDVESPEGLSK
#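 In this cell-based reporter format, copper sulfate (700 uM final) drives Gal4–ROR gamma fusion expression from a metallothionein promoter in Drosophila Schneider cells; compounds preincubated 1 hr, reporter read after 20 hr at ambient temperature.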
# ATXN2 expr inh – inhibitors of ATXN2 expression | 360,000 compounds, 0.72% hits | AID 1745845 | HEK-293 ATXN2-luciferase reporter, luminescence, 24 h | Potency, µM (series often up to 57 µM), without a hit: top-dose activity change, negative = inhibition, hits mostly inhibitors; also: % is scaled to controls: 0 for no effect and ±100 for the full control effect; nearly all actives have a fitted effect of over 55% in size
#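 qHTS (up to 57 uM final) was run with 24 h compound exposure of reporter cells at 37 °C. Each well was multiplexed: SteadyGlo luminescence measured ATXN2-luciferase expression after a fluorogenic Gly-Phe-AFC viability readout (25 uM final).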
# S2 tox – cell viability loss in ATXN counter-screen; S2 cells (HEK-293 line with an ATXN2-luciferase reporter) viability, CellTiter-Fluor protease fluorescence, 24 h; Potency, µM (doses to about 56.7 µM), usual class: cytotoxic; 400,000 compounds, 0.49% hits; AID 651635; also: nearly all actives have a fitted effect of over 40% in size
# Gal4-VP16 FLuc – counter-screen for ROR gamma inhibitors: Gal4-VP16 reporter | Drosophila S2 Gal4-VP16 UAS-luciferase, luminescence, 20 h | Potency, µM (highest dose often 53.6 µM), without a hit: at the highest dose activity, negative = inhibition, actives largely listed as inhibitors | 310,000 compounds, 3.5% hits | AID 2546;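 also: Gal4-VP16 expression switched on by copper sulfate through the metallothionein promoter; % is scaled to controls: 0 for no effect and ±100 for the full control effect; nearly all actives have a fitted effect of over 50% in size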
# TGFb SMAD3 inh – blocks TGF-b signaling. HepG2 CAGA-GFP TGF-b/SMAD3 reporter, GFP fluorescence, 18 h; TGF-beta stimulated, 500 pg/mL final. Potency, µM (top dose mostly 46.1 µM), without a hit: top-dose activity, negative = inhibition, actives largely listed as inhibitors. 410,000 compounds, 1.2% hits. AID 588855; also: % is scaled to controls: 0 for no effect and ±100 for the full control effect; nearly all actives have a fitted effect of over 65% in size
#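 GFP signal (ex488/em500-530) from TGF-beta-stimulated HEPG2 CAGA-GFP cells, 500 pg/mL final, 18 h at 37 degrees C in DMEM plus 1% FBS, normalized to unstimulated and DMSO-stimulated controls.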
# * = called active by the depositor; i = inactive; ? = inconclusive; . = not tested or not shown; ! = not active in a repeat; [ ] = another dose, or the depositor's remark. Calls follow the shape of the dose curve; as a rule, active = well fitted curve in the direction sought with a large enough effect; inconclusive = small, poorly fitted or top-dose-only effect, or another doubt; inactive = no such curve, though single readings can be large; an effect the other way counts as inactive or inconclusive. Potency is read from the fitted curve at half-maximal effect.
SMILES,HepG2 viability,RORgamma inh,ATXN2 expr inh,S2 tox,Gal4-VP16 FLuc,TGFb SMAD3 inh
CCOc1ccc2nc(SC3CC(=O)N(c4cccc(OC)c4)C3=O)sc2c1 (configuration not stated),30.7%,14.1µM*,33.5%,i,3.98µM*,8.2%
Nc1c(-c2nc(-c3cccs3)no2)nnn1-c1cccc(F)c1,5.6%,.,57.2%,i,.,6.6%
Cc1ccc(SCc2nc(-c3ccc(C(=O)NCc4ccc(Cl)cc4)cc3)oc2C)cc1,11.0%,.,1.0%,i,.,-1.6%
Cc1ccccc1OCC(=O)N1CCC(c2nc3ccccc3s2)CC1,-19.2%,.,-18.1%,i,.,?
O=C(N/N=C/c1cccnc1)c1ccc2c(c1)OCCO2,-6.5%,?,1.1%,i,14.1µM*,0.1%
COc1ccccc1NC(=S)NC12CN3CN(CN(C3)C1)C2,5.3%,-6.5%,-4.4%,i,-3.5%,-0.7%
O=C(O)c1ccc(-c2nc(-c3ccccc3)c(-c3ccccc3)[nH]2)cc1,5.4%,29.2%,-4.3%,i,-11.5%,-0.6%
COc1ccc(-c2nc(-c3ccccn3)no2)cc1,3.55µM*,0.562µM*,?,i,0.316µM*,-1.1%
O=c1c2c(nc3cc(-c4ccc(F)cc4)[nH]n13)CCCC2,-44.9%,8.91µM*,?,i,11.2µM*,-5.8%
CC1(C)CC2(CC(c3ccccc3)Oc3cc(O)ccc32)NC(=S)N1 (configuration not stated),0.9%,8.91µM*,-6.1%,i,8.91µM*,?
O=C(O)c1cccc([N+](=O)[O-])c1,.,-15.1%,.,.,-1.4%,.
C/C(N=Nc1nc2ccccc2s1)=N\Nc1ccccc1O,-97.4%,8.91µM*,?,?,-4.1%,11.2µM*
N/C(=N\OC(=O)c1ccc(Cl)cc1Cl)c1cccnc1,-7.2%,-27.9%,.,i,?,-2.1%
CNc1c(C(=O)O)ccc2c1C(=O)c1ccccc1C2=O,8.2%,-22.2%,-26.1%,?,?,36.8%
O=C(NC1CCCC1)c1cnn2c1NC(=C1CC1)C=C2C(F)F,-1.5%,.,.,.,.,-21.4%
Fc1cc(F)cc(NC(=S)NN2CCOCC2)c1,6.2%,10µM*,2.8%,i,7.4%[10 µM],2.0%
CCCn1nnc(NC(=O)c2ccc(-c3cccc(Cl)c3)o2)n1,-24.6%,-3.0%,40.9%,i,3.9%,-6.3%
O=C(NC(=S)Nc1cc([N+](=O)[O-])ccc1Cl)c1ccccc1,-24.7%,-32.8%,-14.5%,i,?,-19.7%
CCOc1cccc(-c2cc(C(=O)N/N=C/c3ccc(OC)c(CN4CCOCC4)c3)c3ccccc3n2)c1,-45.0%,15.8µM*,-7.5%,i,?,0.0%
COc1cc(-c2nc3cnccn3c2Nc2ccc(C(C)C)cc2)ccc1O,11.2µM*!,14.1µM*,?,?,10µM*,11.2µM*
Cc1ccc(NC(=S)Nc2cccnc2)c(S(=O)(=O)N2CCCCC2)c1,-3.7%,?,-18.6%,i,15.8µM*,?
COc1ccc(C(C)=O)cc1CSc1nnc(-c2ccncc2)n1C,1.8%,-0.4%,-0.5%[11.3 µM],i,-5.4%,-0.8%
COc1cc2[nH]c(=S)n(Cc3ccco3)c(=O)c2cc1OC,-4.2%,11.2µM*,-15.0%,i,?,-12.1%
CC(C)=CCC/C(C)=C/CNC(=O)C[C@H]1C[C@H](C(=O)N2CCCCC2)[C@@]2(C)c3[nH]c4cc(CCC(=O)N(C)C)ccc4c3CCN2C1=O,-46.9%,.,?,31.6µM*,.,?
Cc1ccc(/C=C2\SC(=S)N(CCCC(=O)NC3CCCC3)C2=O)cc1,-18.3%,1.58µM*,12.6µM*,i,?,8.7%
SMILES,HepG2 viability,RORgamma inh,ATXN2 expr inh,S2 tox,Gal4-VP16 FLuc,TGFb SMAD3 inh
O=C(NN=Cc1ccccc1Cl)c1ccc([N+](=O)[O-])cc1,0.8%,.,4.7%,i,.,-9.9%
COc1ccc(NC(=O)/C(C#N)=C/c2ccc(Sc3nncn3C)c([N+](=O)[O-])c2)cc1,-60.6%,-40.1%,-22.4%,?,22.4µM*,?
O=c1cc(N2CCCCC2)c(-c2ccccc2)nn1Cc1c(Cl)cccc1Cl,17.8µM*,9.2%,?,?,-14.1%,10µM*
Fc1ccc(-n2c(CN3CCCCC3)n[nH]c2=S)cc1,-2.1%,?,-1.5%,i,-12.6%,3.8%
CC(C)(C)n1ncc2c(=O)n(Cc3cccc(Cl)c3Cl)cnc21,-5.6%,.,.,.,.,5.0%
COc1ccc(Cc2nnc(NC(=O)Nc3ccc(C)cc3)s2)cc1OC,-28.5%,-0.3%,.,i,5.2%,-17.7%
COC(=O)C1CCN(Cc2ccc3c(c2)CN(C(=O)c2cc(C)nc(C)n2)CCO3)CC1,.,.,.,i,.,.
O=c1[nH]c(SCc2ccc(Br)cc2)nc2c1CCCC2,5.5%,.,8.3%,i,.,9.0%
CC1=NN(C(=O)Cc2ccccc2)C(O)(c2ccccc2)C1 (configuration not stated),-1.6%,12.9%,12.2%,i,3.1%,19.7%
O=C(c1ccco1)N1CCN(c2ncnc3c2[nH]c2ccc(Cl)cc23)CC1,.,3.2%,.,.,14.1µM*,.
COc1cccc(NC(=S)NNC(=O)c2ccccc2OC(F)F)c1,-17.9%,?,16.8%,i,-8.4%,-5.4%
S=C(Nc1ccccc1Cl)N1CCCC1,2.2%,0.6%,.,i,-24.5%,-8.7%
COc1ccccc1C(=O)Nc1c(C(=O)N(CCN(C)C)Cc2ccco2)oc2ccccc12,-102.6%,?,-23.8%,i,-6.0%,?
O=C(NCCc1ccc(Cl)cc1)c1cc(-c2ccccn2)nc2ccccc12,-25.5%,11.2µM*,-34.6%,?,?,?
Cc1nn(C)c(C)c1CN(C)S(=O)(=O)c1ccc2ccccc2c1,-38.6%,?,-19.0%,i,5.01µM*,-23.4%
COc1ccc(CCN(C)C(=O)c2cnn(-c3nccc(-c4ccc(C)o4)n3)c2C)cc1OC,.,.,.,i,.,.
O=C(O)Cc1sc(Nc2ccccc2)nc1-c1ccccc1,-10.9%,.,20.0%,.,.,19.9%
COCCN(C(=S)Nc1ccc(C(C)C)cc1)C(C)c1cccs1 (configuration not stated),-43.7%,3.55µM*,.,i,?,?
